The full data set covers some 8,800 targets. This sample favours those with a hit. About 0.5% of all pairs of compound and target were hits.
Experiments:
Experiment in all cases: log2 fold change, soluble protein after heating vs DMSO (PISA); higher = thermal stabilisation; K562 lysate, 10 uM; active = over 0.2 and 3.5 SD of the protein, either way, in both replicates (recomputed)
[1] = compound: CC(=O)c1cnc2ccc(-c3cc(Cl)c(O)c(Cl)c3)nc2c1N[C@H]1CC[C@H](CN(C)C)CC1
Method in brief: (§1)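 Log-two fold change in thermal stability relative to solvent controls is reported from duplicates. For each sample, crude K562 extract from dounce-homogenised pellets in PBS pH 7.4 with 1 mM MgCl2, at 1 mg/mL protein, was treated with 10 μM compound for 30 min. Aliquots heated for 3 min across 48°C-58°C were pooled, brought to 0.5% NP-40 at 4°C and cleared at 21,000xg for 90 min. The supernatant was quantified by TMTpro 16plex LC-MS/MS with channel sums equalised.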

ralimetinib = compound: CC(C)(C)Cn1c(N)nc2ccc(-c3[nH]c(C(C)(C)C)nc3-c3ccc(F)cc3)nc21 [ralimetinib]
Method in brief: as §1

[2] = compound: CC(C)(O)CC(=O)NCCn1ccc2ncnc(Nc3ccc(Oc4cccc(C(F)(F)F)c4)c(Cl)c3)c21
Method in brief: as §1

[3] = compound: CC(C)C1=C2N=C(C=C(N2N=C1)NCC3=CC=CC=C3)NCCCCCCN
Method in brief: as §1

[4] = compound: CC1=C(C(CC(=O)N1)C2=CC=C(C=C2)C(F)(F)F)C(=O)NC3=C(C=C4C(=C3)C=NN4)F
Method in brief: as §1

[5] = compound: CC1=C(C2=C(C=C1)C(=O)C3=CC=CC=C3N2CCCN)C
Method in brief: as §1

[6] = compound: CC1=C(C=C(C=C1)NC(=O)C2=CC(=CC=C2)C(C)(C)C#N)NC3=CC4=C(C=C3)N=CN(C4=O)C
Method in brief: as §1

[7] = compound: CC1=C(C=C(C=C1)NC(=O)C2=CC(=CC=C2)N(C)C)NC(=O)C3=CC=C(C=C3)O
Method in brief: as §1

[8] = compound: CC1=CC=C(C=C1)SC2=C3C=C(SC3=CN=C2)C(=O)N
Method in brief: as §1

vemurafenib = compound: CCCS(=O)(=O)Nc1ccc(F)c(C(=O)c2c[nH]c3ncc(-c4ccc(Cl)cc4)cc23)c1F [vemurafenib]
Method in brief: as §1

[9] = compound: CCCS(=O)(=O)Nc1ccc(F)c(C(=O)c2c[nH]c3ncc(Cl)cc23)c1F
Method in brief: as §1

barasertib = compound: CCN(CCCOc1ccc2c(Nc3cc(CC(=O)Nc4cccc(F)c4)[nH]n3)ncnc2c1)CCOP(=O)(O)O [barasertib]
Method in brief: as §1

[10] = compound: CC[C@@H]1C(=O)N(C)c2cnc(Nc3ccc(C(=O)NC4CCN(C)CC4)cc3OC)nc2N1C1CCCC1
Method in brief: as §1

volasertib = compound: CC[C@@H]1C(=O)N(C)c2cnc(Nc3ccc(C(=O)N[C@H]4CC[C@H](N5CCN(CC6CC6)CC5)CC4)cc3OC)nc2N1C(C)C [volasertib]
Method in brief: as §1

[11] = compound: CCn1c(C(=O)N(C2CC2)C2CC2)cc2c3c(ncn3C)c(Nc3cc(C)n(C)n3)nc21
Method in brief: as §1

[12] = compound: CCn1cc(-c2ccnc3[nH]c(-c4cccc(CN(C)C)c4)cc23)c(-c2ccc(NC(=O)N(C)C)cc2)n1
Method in brief: as §1

[13] = compound: CN1CCC(CNc2ccc3ncc(-c4cccc(OC(F)(F)F)c4)n3n2)CC1
Method in brief: as §1

saracatinib = compound: CN1CCN(CCOc2cc(OC3CCOCC3)c3c(Nc4c(Cl)ccc5c4OCO5)ncnc3c2)CC1 [saracatinib]
Method in brief: as §1

sotrastaurin = compound: CN1CCN(c2nc(C3=C(c4c[nH]c5ccccc45)C(=O)NC3=O)c3ccccc3n2)CC1 [sotrastaurin]
Method in brief: as §1

Measured: log2 fold change

CLPB isoform 2 (UniProt Q9H078)
inactive: [1] -0.016 | ralimetinib 0.002 | [2] -0.024 | [3] -0.006 | [4] 0.002 | [5] -0.054 | [6] -0.011 | [7] 0.025 | [8] 0.012 | vemurafenib 0.011 | [9] 0.023 | barasertib 0.026 | [10] 0.007 | volasertib -0.042 | [11] 0.044 | [12] 0.078 | [13] -0.045 | saracatinib 0.004 | sotrastaurin -0.012

COX7B (UniProt P24311)
UniProt P24311, sequence (P24311 whole entry, looked up): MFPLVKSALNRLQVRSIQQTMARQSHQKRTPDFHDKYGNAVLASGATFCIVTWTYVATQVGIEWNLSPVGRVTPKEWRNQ
inactive: [1] -0.016 | ralimetinib 0.014 | [2] -0.09 | [3] 0.008 | [4] -0.046 | [5] -0.144 | [6] 0.018 | [7] 0.039 | [8] 0.02 | vemurafenib 0.014 | [9] -0.047 | [10] -0.01 | volasertib 0.004 | [11] -0.051 | [12] 0.047 | [13] -0.013 | saracatinib -0.062 | sotrastaurin -0.028

DESI2 (UniProt Q9BSY9)
UniProt Q9BSY9, sequence (Q9BSY9 whole entry, looked up): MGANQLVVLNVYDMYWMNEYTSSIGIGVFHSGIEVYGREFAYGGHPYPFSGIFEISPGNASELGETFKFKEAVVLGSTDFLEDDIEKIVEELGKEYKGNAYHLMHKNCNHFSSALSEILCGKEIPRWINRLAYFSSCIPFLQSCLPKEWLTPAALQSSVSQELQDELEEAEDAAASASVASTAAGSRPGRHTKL
inactive: vemurafenib 0.064 | [10] 0.089 | [12] 0.116 | [13] -0.113

CSNK2A1, A0A2R8Y4D6
inactive: [1] 0.172 | [8] -0.292 | [9] 0.107 | volasertib -0.325

CLASP1 isoform 4 (UniProt Q7Z460)
UniProt Q7Z460, sequence (Q7Z460 whole entry, looked up): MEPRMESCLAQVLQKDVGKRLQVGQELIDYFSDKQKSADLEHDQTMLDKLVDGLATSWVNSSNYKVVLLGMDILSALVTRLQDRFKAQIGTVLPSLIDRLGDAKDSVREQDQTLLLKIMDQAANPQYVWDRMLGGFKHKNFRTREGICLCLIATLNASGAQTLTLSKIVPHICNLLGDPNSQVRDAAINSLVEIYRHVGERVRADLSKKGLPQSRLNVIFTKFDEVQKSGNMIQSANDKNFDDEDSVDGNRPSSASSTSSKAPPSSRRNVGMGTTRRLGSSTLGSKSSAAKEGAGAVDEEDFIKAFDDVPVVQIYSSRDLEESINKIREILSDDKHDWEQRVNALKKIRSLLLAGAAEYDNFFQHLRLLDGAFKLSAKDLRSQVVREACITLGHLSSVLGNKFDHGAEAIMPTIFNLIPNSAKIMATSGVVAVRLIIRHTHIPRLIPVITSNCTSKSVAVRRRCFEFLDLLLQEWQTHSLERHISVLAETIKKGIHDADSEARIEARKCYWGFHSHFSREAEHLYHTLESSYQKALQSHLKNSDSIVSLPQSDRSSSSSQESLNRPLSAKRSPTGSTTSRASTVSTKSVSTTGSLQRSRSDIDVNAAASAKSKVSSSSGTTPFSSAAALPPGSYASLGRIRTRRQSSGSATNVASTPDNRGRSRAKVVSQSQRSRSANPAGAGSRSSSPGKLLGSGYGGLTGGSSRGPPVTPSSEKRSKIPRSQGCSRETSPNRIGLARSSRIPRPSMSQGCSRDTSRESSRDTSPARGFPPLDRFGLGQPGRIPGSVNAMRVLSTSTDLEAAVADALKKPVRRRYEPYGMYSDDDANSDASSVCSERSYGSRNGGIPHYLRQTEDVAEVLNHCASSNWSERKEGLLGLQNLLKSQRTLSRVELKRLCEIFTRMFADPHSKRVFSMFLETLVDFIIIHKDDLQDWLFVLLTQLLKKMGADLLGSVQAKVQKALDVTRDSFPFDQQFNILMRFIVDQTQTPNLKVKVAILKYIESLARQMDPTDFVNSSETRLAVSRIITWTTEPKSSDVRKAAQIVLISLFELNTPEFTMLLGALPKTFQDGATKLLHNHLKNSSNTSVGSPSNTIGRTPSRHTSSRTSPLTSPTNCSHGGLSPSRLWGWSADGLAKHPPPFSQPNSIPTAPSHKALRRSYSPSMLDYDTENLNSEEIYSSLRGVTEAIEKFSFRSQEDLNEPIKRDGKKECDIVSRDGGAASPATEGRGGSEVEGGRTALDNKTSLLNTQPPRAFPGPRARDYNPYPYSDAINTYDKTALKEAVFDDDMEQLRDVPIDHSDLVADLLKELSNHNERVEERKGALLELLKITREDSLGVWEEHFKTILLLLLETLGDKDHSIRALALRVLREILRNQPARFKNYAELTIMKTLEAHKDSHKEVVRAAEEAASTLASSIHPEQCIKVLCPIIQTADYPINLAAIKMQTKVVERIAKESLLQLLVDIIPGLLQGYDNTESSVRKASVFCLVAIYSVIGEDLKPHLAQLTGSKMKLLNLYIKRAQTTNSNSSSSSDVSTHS
inactive: [3] -0.124 | [4] -0.226 | vemurafenib 0.272

CLASP2 (UniProt O75122)
inactive: [1] -0.048 | ralimetinib 0.075 | [2] 0.069 | [4] 0.044 | [6] -0.098 | [7] 0.001 | [8] -0.028 | vemurafenib 0.241 | [9] 0.072 | barasertib -0.015 | [10] 0.021 | volasertib -0.052 | [11] -0.098 | [12] -0.077 | [13] 0.073 | sotrastaurin 0.18

CLCN3 (UniProt P51790)
inactive: [1] 0.038 | ralimetinib 0.038 | [2] 0.05 | [3] -0.089 | [4] -0.03 | [5] 0.024 | [6] -0.155 | [7] -0.017 | [8] 0.079 | vemurafenib -0.096 | [9] -0.076 | barasertib 0.014 | [10] -0.178 | volasertib -0.025 | [11] 0.034 | [12] 0.009 | [13] 0.004 | saracatinib 0.01 | sotrastaurin -0.017

CORO7 (UniProt P57737)
inactive: ralimetinib -0.039 | [2] 0.06 | [3] -0.076 | [4] -0.202 | [5] 0.067 | [6] -0.229 | [7] 0.134 | vemurafenib -0.143 | [10] 0.089 | [11] -0.025 | [12] 0.321 | [13] 0.165 | saracatinib 0.166 | sotrastaurin 0.137

DALRD3 (UniProt Q5D0E6)
UniProt Q5D0E6, sequence (Q5D0E6 whole entry, looked up): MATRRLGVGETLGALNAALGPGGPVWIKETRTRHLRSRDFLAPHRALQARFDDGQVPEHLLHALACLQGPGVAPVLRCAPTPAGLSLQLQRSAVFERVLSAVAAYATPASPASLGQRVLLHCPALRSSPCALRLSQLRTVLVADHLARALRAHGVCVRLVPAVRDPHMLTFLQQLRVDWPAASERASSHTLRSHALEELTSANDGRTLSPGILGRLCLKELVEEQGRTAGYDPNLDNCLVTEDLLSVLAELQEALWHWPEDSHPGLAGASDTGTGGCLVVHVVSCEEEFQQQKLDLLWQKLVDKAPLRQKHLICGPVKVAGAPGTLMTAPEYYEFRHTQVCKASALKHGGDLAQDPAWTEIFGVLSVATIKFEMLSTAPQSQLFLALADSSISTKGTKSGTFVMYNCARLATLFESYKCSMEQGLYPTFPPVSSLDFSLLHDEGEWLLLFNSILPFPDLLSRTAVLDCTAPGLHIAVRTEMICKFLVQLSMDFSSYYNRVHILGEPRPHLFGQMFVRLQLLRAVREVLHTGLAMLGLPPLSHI
inactive: [1] 0.028 | [3] -0.024 | [8] 0.037 | vemurafenib -0.033 | [9] -0.025 | [10] -0.095 | volasertib -0.041 | [12] 0.003 | [13] 0.144

CLUH, A0A494C0R8
inactive: [1] 0.138 | ralimetinib 0.053 | [2] -0.043 | [3] 0.002 | [4] -0.128 | [5] 0 | [6] 0.016 | [7] -0.035 | [8] 0.029 | vemurafenib -0.11 | [9] 0.027 | barasertib -0.092 | [10] 0.097 | volasertib -0.005 | [11] 0 | [13] -0.047 | saracatinib 0.03 | sotrastaurin 0.051
active: [12] 0.59

DCTN1 isoform 4 (UniProt Q14203)
inactive: [1] 0.089 | ralimetinib 0.114 | [2] -0.076 | [3] 0.1 | [4] -0.074 | [5] -0.11 | [6] 0.044 | [7] 0.036 | [8] -0.029 | vemurafenib 0.07 | [9] 0.089 | [10] 0.139 | volasertib -0.019 | [11] -0.28 | [12] 0.34 | [13] 0.121 | saracatinib 0.123 | sotrastaurin -0.027

CLUH (UniProt O75153)
UniProt O75153, sequence (O75153 whole entry, looked up): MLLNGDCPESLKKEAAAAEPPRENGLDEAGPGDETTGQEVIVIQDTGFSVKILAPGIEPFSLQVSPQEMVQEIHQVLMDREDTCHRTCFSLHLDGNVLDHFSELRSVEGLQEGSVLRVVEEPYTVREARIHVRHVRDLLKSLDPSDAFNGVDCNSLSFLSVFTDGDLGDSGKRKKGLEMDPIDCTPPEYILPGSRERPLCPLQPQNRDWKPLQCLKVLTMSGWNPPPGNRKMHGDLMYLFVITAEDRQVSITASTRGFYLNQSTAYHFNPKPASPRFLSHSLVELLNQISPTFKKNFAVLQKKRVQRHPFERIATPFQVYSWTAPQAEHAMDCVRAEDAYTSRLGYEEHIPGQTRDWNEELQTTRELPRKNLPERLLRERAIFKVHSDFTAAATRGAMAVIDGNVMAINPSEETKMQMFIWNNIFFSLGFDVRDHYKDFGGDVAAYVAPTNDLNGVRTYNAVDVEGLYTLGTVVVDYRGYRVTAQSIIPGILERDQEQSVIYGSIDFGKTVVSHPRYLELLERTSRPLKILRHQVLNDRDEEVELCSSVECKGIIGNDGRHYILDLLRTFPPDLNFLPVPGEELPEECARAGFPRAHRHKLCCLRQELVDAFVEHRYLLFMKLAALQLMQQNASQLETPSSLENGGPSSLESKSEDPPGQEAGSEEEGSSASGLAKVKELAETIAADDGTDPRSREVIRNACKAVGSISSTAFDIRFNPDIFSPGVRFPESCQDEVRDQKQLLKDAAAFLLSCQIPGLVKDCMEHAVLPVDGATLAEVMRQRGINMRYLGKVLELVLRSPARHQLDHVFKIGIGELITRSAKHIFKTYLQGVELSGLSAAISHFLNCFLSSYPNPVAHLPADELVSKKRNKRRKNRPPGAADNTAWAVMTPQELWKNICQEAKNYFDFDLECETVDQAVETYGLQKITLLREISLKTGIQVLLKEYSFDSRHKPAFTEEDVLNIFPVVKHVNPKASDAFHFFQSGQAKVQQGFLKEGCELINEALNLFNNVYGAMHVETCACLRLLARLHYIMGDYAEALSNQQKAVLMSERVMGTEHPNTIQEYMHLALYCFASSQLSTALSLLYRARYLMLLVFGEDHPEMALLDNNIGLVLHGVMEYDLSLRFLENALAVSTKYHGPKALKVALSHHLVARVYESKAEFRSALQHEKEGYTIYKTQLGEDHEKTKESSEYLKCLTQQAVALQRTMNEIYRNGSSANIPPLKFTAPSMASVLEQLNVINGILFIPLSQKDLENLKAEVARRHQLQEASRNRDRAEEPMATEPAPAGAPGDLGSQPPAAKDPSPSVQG
inactive: [1] 0.093 | ralimetinib 0.008 | [2] -0.004 | [3] -0.044 | [4] -0.01 | [5] 0 | [6] -0.001 | [7] 0.006 | [8] 0.008 | vemurafenib -0.03 | [9] 0.014 | barasertib 0.024 | [10] 0.012 | volasertib -0.02 | [11] -0.009 | [12] -0.024 | [13] 0.117 | saracatinib 0.011 | sotrastaurin 0.01

CNK3/IPCEF1 isoform 2 (UniProt G9CGD6)
active: [12] -1.81
inactive: ralimetinib 0.215 | [2] -0.138 | [3] -0.096 | [5] 0.075 | [7] 0 | vemurafenib -0.062 | [10] 0.056 | [11] 0.078 | [13] 0.506 | saracatinib 0.053

CHFR (UniProt Q96EP1)
UniProt Q96EP1, sequence (Q96EP1 whole entry, looked up): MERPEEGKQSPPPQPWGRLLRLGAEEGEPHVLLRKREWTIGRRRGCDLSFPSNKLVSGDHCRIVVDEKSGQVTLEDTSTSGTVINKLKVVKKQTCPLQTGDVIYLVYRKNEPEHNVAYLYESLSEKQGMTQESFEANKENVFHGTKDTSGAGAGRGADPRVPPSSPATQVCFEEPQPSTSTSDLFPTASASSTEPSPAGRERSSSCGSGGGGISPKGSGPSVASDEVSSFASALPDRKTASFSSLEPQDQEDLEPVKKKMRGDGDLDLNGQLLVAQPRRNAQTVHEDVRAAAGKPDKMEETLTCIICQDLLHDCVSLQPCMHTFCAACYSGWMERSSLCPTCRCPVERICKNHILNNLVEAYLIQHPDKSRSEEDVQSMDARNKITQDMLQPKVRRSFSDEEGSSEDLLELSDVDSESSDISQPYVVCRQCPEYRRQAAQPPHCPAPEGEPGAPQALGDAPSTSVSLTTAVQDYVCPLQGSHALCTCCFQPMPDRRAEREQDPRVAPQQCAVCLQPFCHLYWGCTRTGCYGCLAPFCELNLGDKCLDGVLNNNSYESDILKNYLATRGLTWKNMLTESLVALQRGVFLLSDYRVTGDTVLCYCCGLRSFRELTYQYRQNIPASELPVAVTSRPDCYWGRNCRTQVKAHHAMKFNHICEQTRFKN
inactive: [1] 0.158 | ralimetinib 0.007 | [2] -0.049 | [3] -0.047 | [4] 0.003 | [5] -0.06 | [6] -0.021 | [7] 0.031 | [8] 0.102 | vemurafenib -0.252 | [9] 0.063 | [10] -0.013 | volasertib 0.043 | [11] 0.052 | saracatinib 0.052 | sotrastaurin 0.033

CLIP1, A0A3B3ITA2
active: [13] 0.634
inactive: ralimetinib 0.156 | [2] -0.173 | [6] 0.019 | [7] -0.215 | vemurafenib -0.026 | [11] -0.015 | [12] -0.515 | sotrastaurin -0.021

CLASP2 isoform 3 (UniProt O75122)
inactive: [1] 0.004 | ralimetinib 0.019 | [2] -0.014 | [3] 0.025 | [4] 0.019 | [5] -0.008 | [6] 0.023 | [7] 0.042 | [8] 0.004 | vemurafenib 0.054 | [9] -0.002 | barasertib 0.02 | [10] 0.015 | volasertib -0.006 | [11] 0.013 | [12] -0.162 | [13] 0.093 | saracatinib 0.011 | sotrastaurin 0.01

CYP2S1 isoform 2 (UniProt Q96SQ9)
UniProt Q96SQ9, sequence (Q96SQ9 whole entry, looked up): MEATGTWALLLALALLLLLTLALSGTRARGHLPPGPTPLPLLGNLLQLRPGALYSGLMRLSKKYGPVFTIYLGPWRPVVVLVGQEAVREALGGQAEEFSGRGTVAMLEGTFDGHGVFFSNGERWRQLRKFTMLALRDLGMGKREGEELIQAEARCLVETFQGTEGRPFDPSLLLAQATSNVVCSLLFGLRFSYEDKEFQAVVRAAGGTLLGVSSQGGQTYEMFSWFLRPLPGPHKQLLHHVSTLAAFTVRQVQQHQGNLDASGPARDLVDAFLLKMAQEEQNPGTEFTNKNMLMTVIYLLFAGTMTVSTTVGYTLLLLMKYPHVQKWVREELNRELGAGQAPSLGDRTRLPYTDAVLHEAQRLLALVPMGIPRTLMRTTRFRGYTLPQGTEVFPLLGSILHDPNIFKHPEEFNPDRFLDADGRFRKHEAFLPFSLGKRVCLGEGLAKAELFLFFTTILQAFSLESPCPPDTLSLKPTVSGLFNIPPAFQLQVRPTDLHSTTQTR
inactive: [1] 0.146 | ralimetinib 0.048 | [2] 0 | [3] 0.061 | [5] -0.084 | [6] -0.028 | [7] 0.07 | [8] -0.229 | vemurafenib 0.062 | [9] 0.136 | [10] 0.119 | volasertib 0.038 | [11] 0.063 | saracatinib 0.017 | sotrastaurin 0.081

— the supplement of paper PMC10849652
